Shown are actives, neighbours in structure and some others; about 12% of the full set was active somewhere.
G9a inh: qHTS Assay for Inhibitors of Histone Lysine Methyltransferase G9a. G9a H3K9 monomethylation, AlphaScreen, 2 h. Potency, µM (titrated, usually from 102 µM), for inactives: at the top dose activity, negative = inhibition, hits mostly inhibitors. actives 8.8% (n = 350,000); further: potency means the concentration at half of the fitted maximal effect; on the % scale 0 is the no-effect control and ±100 the full control effect; nearly all actives have a fitted effect of over 75% in size
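G9a (20 nM) preincubated 15 min RT with compounds, then 500 nM biotinylated H3K9 peptide and 20 uM SAM added; 2 h RT reaction. Monomethyl-H3K9 product detected by AlphaScreen with anti-H3K9me1 antibody, streptavidin donor and anti-rabbit IgG acceptor beads.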
PLK1 PBD block: qHTS for Inhibitors of PLK1-PDB (polo-like kinase 1 - polo-box domain): Primary Screen; Serine/threonine-protein kinase PLK1 (Homo sapiens), P53350; Plk1 PBD binding of FITC phosphopeptide, fluorescence polarization; Potency, µM, for inactives: max response, negative = inhibition, actives largely listed as inhibitors; actives 2.8% (n = 360,000); AID 720504, 2013; further: potency means the concentration at half of the fitted maximal effect; series mostly up to about 57 µM; on the % scale 0 is the no-effect control and ±100 the full control effect; nearly all actives have a fitted effect of over 65% in size
Target sequence (P53350 whole entry, looked up, the tested form may be a part): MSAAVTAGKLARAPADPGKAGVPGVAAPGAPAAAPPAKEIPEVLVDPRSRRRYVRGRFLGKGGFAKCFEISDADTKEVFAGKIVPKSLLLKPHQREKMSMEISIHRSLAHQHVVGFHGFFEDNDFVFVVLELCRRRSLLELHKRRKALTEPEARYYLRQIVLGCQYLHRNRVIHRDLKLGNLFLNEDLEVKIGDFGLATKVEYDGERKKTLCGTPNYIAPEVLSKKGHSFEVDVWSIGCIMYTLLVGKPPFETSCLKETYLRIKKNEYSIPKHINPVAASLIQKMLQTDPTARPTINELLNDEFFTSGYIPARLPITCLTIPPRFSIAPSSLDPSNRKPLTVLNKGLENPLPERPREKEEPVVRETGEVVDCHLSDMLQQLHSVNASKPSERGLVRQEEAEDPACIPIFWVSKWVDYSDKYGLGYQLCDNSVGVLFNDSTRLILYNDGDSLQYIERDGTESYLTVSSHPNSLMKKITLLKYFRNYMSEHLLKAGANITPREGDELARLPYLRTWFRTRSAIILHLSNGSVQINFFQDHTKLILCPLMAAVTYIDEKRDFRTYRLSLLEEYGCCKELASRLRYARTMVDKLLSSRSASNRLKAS
HP1b chromo inh: HTS for Inhibitors of HP1-beta Chromodomain Interactions with Methylated Histone Tails; Chromobox protein homolog 1 (Homo sapiens), P83916; AlphaScreen HP1-beta / biotin-H3K9me3 peptide binding; Potency, µM (titrated, usually from 114 µM), inactives show at the highest dose activity change, negative = inhibition, hits mostly inhibitors; actives 0.56% (n = 390,000); AID 540317, 2011; further: potency means the concentration at half of the fitted maximal effect; nearly all actives have a fitted effect of over 70% in size
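HP1-beta protein (50 nM final) preincubated 30 min at room temperature with biotinylated H3(1-18)K9me3 peptide (50 nM) in PBS pH 7.4, 0.01% Tween-20, then compound added for 30 min. AlphaScreen streptavidin donor/nickel chelate acceptor beads (10 ug/mL final), 30 min dark, luminescence read.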
JMJD2A Tudor: qHTS Assay for Inhibitors of JMJD2A-Tudor Domain | actives 4.4% (n = 390,000) | Lysine-specific demethylase 4A (Homo sapiens), O75164 | Potency, µM (top dose mostly 114 µM), for the others: top-dose activity change, negative = inhibition, hits mostly inhibitors | AlphaScreen JMJD2A-Tudor / H3K4me3 peptide binding; further: potency means the concentration at half of the fitted maximal effect; on the % scale 0 is the no-effect control and ±100 the full control effect; nearly all actives have a fitted effect of over 50% in size
PI5P4K alpha inh: qHTS for Inhibitors of phosphatidylinositol 5-phosphate 4-kinase (PI5P4K). Phosphatidylinositol 5-phosphate 4-kinase type-2 alpha (Homo sapiens), P48426. PI5P4Kalpha enzyme, ADP-Glo luminescence, 60 min; active compounds read low. max response, %. actives 1.2% (n = 330,000); active means max response of -50% or lower; inconclusive means between -30% and -50%; inactive means -30% or higher; further: value at the top dose of about 77 µM; on the % scale 0 is the no-effect control and ±100 the full control effect
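Luminescence from ADP-Glo served as readout of PI5P4Kalpha activity in a qHTS format. Reaction: enzyme, substrate, compound, ATP at 5 microM final, 60 min at RT.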
BAZ2B block: qHTS Assay for Inhibitors of BAZ2B. Potency, µM (titrated, usually from 114 µM), for the others: top-dose activity change, negative = inhibition, actives largely listed as inhibitors. AlphaScreen BAZ2B-H3K14Ac peptide displacement. actives 4.4% (n = 360,000). Bromodomain adjacent to zinc finger domain protein 2B (Homo sapiens), Q9UIF8; further: potency means the concentration at half of the fitted maximal effect; on the % scale 0 is the no-effect control and ±100 the full control effect; nearly all actives have a fitted effect of over 60% in size
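AlphaScreen luminescence quantifies BAZ2B engagement of H3K14Ac peptide; the protein and biotinylated peptide are both at 50 nM final, buffer PBS pH 7.4 with 0.01% Tween-20, all steps at room temperature.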
Active calls of the source: *; u = inconclusive; x = no result shown; [ ] = remark or other dose. Unless noted, the call rests on the fitted dose curve; in most records, active means well fitted curve in the direction sought with a large enough effect; inconclusive means small, poorly fitted or top-dose-only effect, or another doubt; inactive means no such curve, though single readings can be large; an effect the other way counts as inactive or inconclusive.

SMILES	G9a inh	PLK1 PBD block	HP1b chromo inh	JMJD2A Tudor	PI5P4K alpha inh	BAZ2B block
CCOC(=O)c1sc(N)c(C(=O)Nc2ccccc2OC)c1C	2.8µM*	4.7µM*	5.6µM*	56µM*	-26	u
O=C(Nc1ccccc1Oc1ccccc1)c1cc([N+](=O)[O-])ccc1Cl	u	-10%	-20%	u	11	u
Cc1ccc(N2C(=O)N(CC(=O)N3c4ccccc4CC3C)C(=O)C2C)cc1 (centres undefined)	45µM*	-9%	16%	-16%	10	-5%
O=C(O)c1c[nH]c(=S)n1-c1ccc(F)cc1	28µM*	-1%	50%	u	-9	u
CCC(=O)N(CCC(c1ccc(C)cc1)c1ccco1)Cc1ccco1 (centres undefined)	u	-26%	-9%	u	-29	50µM*
CCN1CCN(c2csc3ccc(C)cc3c2=O)CC1	-37%[59 µM]	x	20%[57 µM]	-19%	x	u
CCCCN1C(=O)C(CC(=O)NC(c2ccccc2)c2ccccc2)CC(C(=O)N(C(C)C)C(C)C)=C1C (centres undefined)	x	-4%	x	x	1	x
Cc1c(C(=O)c2ccc(F)cc2)c2ccccn2c1CCc1ccccn1	45µM*	-12%	8%	-30%	3	-39%
CCOC(=O)/C(C#N)=C/c1cccn1-c1ccc(Cl)cc1	x	0%	21%	4%	-1	0%
CCc1ccc(C(=O)NC2=NC(c3cc(OC)ccc3OC)CC(=O)N2)cc1 (centres undefined)	-3%[59 µM]	x	28%	3%	x	1%
O=S1(=O)c2ccccc2N=NN1Cc1ccc(Cl)c(Cl)c1	2.8µM*	x	x	x	x	79µM*
Cc1ccc(C)c(CN2CCSCC2)c1	x	-5%	-5%	7.1µM*	-6	u
CCC1CCCCN1C(=O)c1ccc2c(c1)C(=O)N(c1ccc(C)cc1)C2=O (centres undefined)	19%	-13%	-3%	-15%	-5	-16%
S=C(NCCCc1cnc[nH]1)NCCCN(CCc1ccccc1)c1ccc(Br)cn1	x	x	u	56µM*	x	x
O=C1Nc2cc(C(=O)NCCN3CCCCCC3)ccc2S/C1=C\c1ccccc1	45µM*	-8%	-13%	u	-11	u
CCn1c(SCC(=O)c2ccccc2)nnc1-c1cnccn1	-4%[12.7 µM]	0%	22%	-10%	x	11%
c1ccc2c(-c3nnc(SCc4cn5ccccc5n4)o3)c[nH]c2c1	8.9µM*	-7%	21%	-20%	-12	-11%
CSCCC(NC(=O)c1ccc(Cl)cc1)C(=O)O (centres undefined)	-41%	7%	44%	-6%	-2	8%
O=C(CSc1nc(-c2ccccc2)cs1)NC(=O)NCc1ccco1	6%[59 µM]	-18%	12%	-25%	x	-2%
Cc1c(C(=O)O)cccc1-c1ccc(/C=N/n2cnnc2)o1	35µM*	u	-6%	89µM*	-5	79µM*
Nc1nc(N)c(N=Nc2ccc(SCC(=O)O)cc2)c(=O)[nH]1	u	-20%	1%	-25%	-64*	u
Cc1ccc(/C=N/n2c(C)nnc2C)s1	u	27µM*	u	-21%[57.1 µM]	-7	-4%
O=C(Oc1ccc(-c2cnc3ccccc3n2)cc1)c1cccc([N+](=O)[O-])c1	8.9µM*	-6%	11%	-15%	-10	7%
COc1ccc(N=C2O/C(=C/c3sc(=S)n(CC4CCCO4)c3O)N=C2C#N)cc1 (centres undefined)	11µM*	-21%	u	u	-3	8.9µM*
COc1ccccc1CN1CC[C@@]2(CCCN(C(=O)c3cnccn3)C2)C1	-4%[12.7 µM]	x	x	x	x	x
SMILES	G9a inh	PLK1 PBD block	HP1b chromo inh	JMJD2A Tudor	PI5P4K alpha inh	BAZ2B block
Clc1ccc(CN2CCCCCCC2)cc1Cl	u	-3%	-38%	28µM*	0	-12%
CC(C)(C)OC(=O)N1CCC(c2c(C(=O)NCc3cccs3)cnn2-c2ccc(F)cc2F)CC1	-1%[59 µM]	x	22%	-18%	x	2%[57.1 µM]
Cn1nnnc1Sc1ncnc2scc(-c3ccccc3C#N)c12	x	x	x	-14%	x	x
CCOC(=O)CN1C(=O)C(O)=C(C(C)=O)C1c1ccc(F)cc1 (centres undefined)	35µM*	-1%	2%	-35%	5	71µM*
Cc1ccc(S(=O)(=O)Nc2ccc(-c3ccc(N4CCCCCC4)nn3)cc2)cc1C	1%[59 µM]	x	-1%[57 µM]	-18%	x	-2%
CSCCC(NS(=O)(=O)c1ccc2c(c1)oc(=O)n2C)C(=O)Nc1ccc(Cl)cc1 (centres undefined)	0%[59 µM]	x	5%	-23%	x	u
Cn1c(=O)c(-c2cc(F)cc(F)c2)nc2cnc(N3CCOCC3)nc21	3%[0.501 µM]	x	x	x	x	x
CCOC(=O)c1c(NC(=O)CCS(=O)(=O)c2ccccc2)sc2c1CCN(C(C)C)C2	x	-14%	35%	-12%	-1	-12%
Cn1c(=O)c2c(nc(NCc3ccccc3)n2C)n(C)c1=O	8%[12.7 µM]	-1%	21%	-15%	0	3%
O=C(CN(C(=O)C1CSC(=O)C1)c1cccc(F)c1)NCc1ccc2c(c1)OCO2 (centres undefined)	12%	-2%	11%	-8%	7	1%
Nc1nc(N)c(N=Nc2ccc(S(N)(=O)=O)cc2)c(=O)[nH]1	35%[0.501 µM]	-1%	44%	-10%	-62*	u
COC(=O)C1Sc2[nH]c(=O)sc2C2c3ccccc3OC(=O)C12 (centres undefined)	u	-15%	10%	-16%	-3	-7%
CCOC(=O)c1cnc(-n2nc(C)cc2C)nc1Nc1cccc(C(=O)O)c1	10µM*	0%	31%	89µM*	0	4%
CC(=O)N1CCC2(CC1)CN(C(c1ccccc1)c1ccccc1)C2	-3%[12.7 µM]	x	x	x	x	x
CCc1ccccc1NC(=S)NCC1CCN(c2ccc(OC)cc2)C1 (centres undefined)	u	u	13µM*	35µM*	-3	22µM*
COc1ccc(N2CC(NC(=O)/C=C\c3ccccc3)CC2=O)cc1OC (centres undefined)	10%[59 µM]	x	27%	0%	x	0%
COC(=O)C1=C[C@@H](C(=O)OC)C2C3=C(C(=O)[C@@]2(C)NC(=O)c2ccccc2)[C@H](C)n2c(=O)n(-c4ccccc4)c(=O)n2[C@@H]3C1 (some centres undefined)	x	x	12%	-8%	x	x
Cn1cc(SCC(=O)Nc2ccc3c(c2)OCO3)c2ccccc21	25µM*	-23%	17%	-32%	-2	13%

Assay outcomes (PubChem)
